About 2,000 (36%) of roughly 5,500 compounds were called active. Not shown: some 18% with an inconclusive outcome. Cut-off read from the data, not from the text of the source: active = normalized growth mostly below about 0.91 (no sharp cut-off); inconclusive = no clear call, values can overlap the other calls; inactive = mostly above about 0.92. This is one part of the list.
Test: chemical genetic growth profiling, strain panel (AID 1159580);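 note: tested at 20 µM; growth read once vehicle control cultures reached saturation at 30 °C; 1 = growth at the plate median or of vehicle wells; lower values mean less growth of the strain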
Conditions: S. cerevisiae deletion strains, growth OD

Measured: normalized growth

O=C(O)CF
inactive: locus YAL013W, strain DEP1, hits give low values 0.998 | locus YAL021C, strain ccr4, hits give low values 1.01 | locus YAL026C, strain drs2, hits give low values 1.02 | locus YAL030W, strain snc1, hits give low values 1.02 | locus YBL061C, strain skt5, hits give low values 1.02 | locus YBR009C, strain hhf1, hits give low values 1.06 | locus YBR021W, strain FUR4, hits give low values 0.97 | locus YBR023C, strain chs3, hits give low values 1.03 | locus YBR171W, strain sec66, hits give low values 1.03 | locus YBR229C, strain ROT2, hits give low values 0.987 | locus YBR231C, strain swc5, hits give low values 1.01 | locus YBR279W, strain paf1, hits give low values 1.03 | locus YCL011C, strain gbp2, hits give low values 1.03 | locus YCL016C, strain dcc1, hits give low values 1.04 | locus YCL029C, strain bik1, hits give low values 0.975 | locus YCL061C, strain MRC1, hits give low values 1.02 | locus YCL069W, strain vba3, hits give low values 1.02 | locus YCR088W, strain abp1, hits give low values 1.02 | locus YDL005C, strain med2, hits give low values 1.02 | locus YDL035C, strain GPR1, hits give low values 1 | locus YDL040C, strain nat1, hits give low values 1.02 | locus YDL074C, strain BRE1, hits give low values 1.03 | locus YDL101C, strain DUN1, hits give low values 0.995 | locus YDL134C, strain PPH21, hits give low values 0.994 | locus YDL185W, strain tfp1, hits give low values 0.967 | locus YDL192W, strain arf1, hits give low values 0.98 | locus YDR001C, strain nth1, hits give low values 1.02 | locus YDR069C, strain doa4, hits give low values 1 | locus YDR101C, strain arx1, hits give low values 0.969 | locus YDR137W, strain rgp1, hits give low values 1.03 | locus YDR150W, strain NUM1, hits give low values 0.995 | locus YDR159W, strain sac3, hits give low values 0.997 | locus YDR162C, strain NBP2, hits give low values 1.03 | locus YDR195W, strain ref2 1 | locus YDR297W, strain sur2, hits give low values 1.03 | locus YDR318W, strain mcm21, hits give low values 0.965 | locus YDR334W, strain swr1, hits give low values 1.03 | locus YDR335W, strain msn5, hits give low values 1.03 | locus YDR388W, hits give low values 0.989 | locus YDR392W, strain spt3, hits give low values 0.981 | locus YDR502C, strain sam2, hits give low values 0.994 | locus YEL003W, strain gim4, hits give low values 1.03 | locus YEL037C, strain rad23, hits give low values 1.03 | locus YEL061C, strain CIN8 (second series), hits give low values 1.03 | locus YEL061C, strain CIN8, hits give low values 0.998 | locus YER015W, strain faa2, hits give low values 1.02 | locus YER016W, strain bim1, hits give low values 1.01 | locus YER110C, hits give low values 0.974 | locus YER111C, strain swi4, hits give low values 1.03 | locus YER155C, strain BEM2 (second series), hits give low values 1.01 | locus YER155C, strain BEM2, hits give low values 0.999 | locus YER167W, strain BCK2, hits give low values 0.985 | locus YFR010W, strain ubp6, hits give low values 1.03 | locus YGL078C, strain dbp3, hits give low values 0.99 | locus YGL086W, strain mad1, hits give low values 0.973 | locus YGL167C, strain pmr1, hits give low values 1.03 | locus YGL173C, strain kem1, hits give low values 1.03 | locus YGL227W, strain vid30, hits give low values 1.02 | locus YGL240W, strain doc1, hits give low values 1 | locus YGL248W, strain PDE1, hits give low values 0.992 | locus YGL253W, strain hxk2, hits give low values 1.01 | locus YGR078C, strain PAC10, hits give low values 1.03 | locus YGR135W, strain pre9, hits give low values 1.01 | locus YGR229C, strain SMI1, hits give low values 1.02 | locus YGR252W, strain gcn5, hits give low values 0.811 | locus YHR013C, strain ard1, hits give low values 1.07 | locus YHR027C, strain rpn1, hits give low values 1.02 | locus YHR030C, strain SLT2, hits give low values 0.988 | locus YHR079C, strain IRE1 (second series), hits give low values 0.979 | locus YHR094C, strain hxt1, hits give low values 0.995 | locus YHR129C, strain ARP1, hits give low values 0.998 | locus YHR142W, strain chs7, hits give low values 1.03 | locus YHR200W, strain rpn10, hits give low values 0.966 | locus YIL066C, strain RNR3, hits give low values 0.988 | locus YIL073C, strain SPO22, hits give low values 0.916 | locus YIL125W, strain kgd1, hits give low values 0.986 | locus YIR030C, strain dcg1, hits give low values 0.991 | locus YJL092W, strain hpr5, hits give low values 1.02 | locus YJL095W, strain BCK1 (second series), hits give low values 1.04 | locus YJL095W, strain BCK1, hits give low values 1.03 | locus YJL115W, strain asf1, hits give low values 1.02 | locus YJL129C, strain trk1, hits give low values 1.05 | locus YJL134W, strain LCB3, hits give low values 0.986 | locus YJL154C, strain vps35, hits give low values 1.02 | locus YJL164C, strain tpk1, hits give low values 1.04 | locus YJL166W, strain qcr8, hits give low values 1 | locus YJL168C, strain set2, hits give low values 0.986 | locus YJL187C, strain SWE1 (second series), hits give low values 1.01 | locus YJL187C, strain SWE1, hits give low values 1.02

Reference: PubChem BioAssay AID1159580 (chemical genetic matrix, 2015)
